Experimental data taken from PubChem BioAssay (NCATS).
Values joined by “and” are separate entries in the source; they are usually repeats but may differ in a detail not shown here. Equal values may be shown once. Inconclusive results are not listed. Entries that show only a call come without a potency. Some compounds were tested as several samples or in several runs, with calls that do not always agree. Active and inactive are the calls of the source. Calls follow the shape of the dose curve; as a rule, active = well fitted inhibition curve with a large enough effect; inconclusive = small, poorly fitted or top-dose-only effect; inactive = flat fitted curve, though single readings scatter.

Molecular target: Phospholipid hydroperoxide glutathione peroxidase GPX4 (Homo sapiens) (UniProt P36969)
Assay: Primary qHTS Assay for Inhibitors of Recombinant Selenoprotein Glutathione Peroxidase 4 (GPX4) (AID 1845192); also: nearly all actives have a fitted effect of over 65% in size
Conditions: recombinant GPX4, GR-coupled NADPH fluorescence, 15 min; series mostly up to 50 µM
Excerpt: Assay Provider: Elias S.J. Arner MD PhD.
Department of Medical Biochemistry and Biophysics
Karolinska Institutet, Solna, Stockholm, Sweden
Selenoprotein glutathione peroxidases (GPX), like the ubiquitously expressed GPX1 and the ferroptosis modulator GPX4, enact their antioxidant activities by reducing hydroperoxides using glutathione. […] GPX1 and GPX4 inhibitors have thus shown promise as anti-cancer agents. Existing inhibitors are often promiscuous, or modulate GPX activity only indirectly, so novel direct inhibitors identified through screening against GPX1 and GPX4 could be valuable. Here, we developed optimized glutathione reductase (GR)-coupled GPX assays for the biochemical high-throughput screen (HTS) of almost 12,000 compounds with known mechanisms of action. Initial hits were triaged using a GR counter-screen, assessed for isoform specificity using a separate GPX2 assay, and were assessed for general selenocysteine-targeting activity using a thioredoxin reductase (TXNRD1) assay. With this suite of assays, we identified novel GPX1/GPX2- and GPX4-specific inhibitors and can here present a validated pipeline for future discovery research for selenoprotein-targeting agents.
SEQUENCE No. (e.g., 1, 2, 3, etc.); […] (e.g., Cells, Incubation, Reagent, etc.); VALUE; DESCRIPTION.
1; Reagent 1; 3 uL; 333.33 nM GPx4 enzyme or no enzyme control in 1536-well, black, solid Greiner assay plate.
2; Compound; 25 nL; Kalypsis pin tool (Wako USA) equipped with a 1536-well pin head.
3; Incubation; 30 min; room temperature.
4; Reagent 2; 1 uL; 500 nM GR, 5 mM GSH, 2.5 mM NADPH solution
5; Reagent 3; 1 uL; 2.5 mM CHP in 50% EtOH.
6; Detection; Fluorescence; ViewLux microplate reader, excitation 340 nm and emission 450 nm.
7; Incubation; 15 min; room temperature.
8; Detection; Fluorescence; ViewLux microplate reader, excitation 340 nm and emission 450 nm.
NOTES (numbers refer to Sequence numbers above)
1. 3 µL of 333.33 nM GPX4 and 0.016% BSA in assay buffer (50 mM Tris-HCl, 2 mM EDTA (pH 7.5), 150 mM NaCl) was added to columns 3-48 of 1536-well plates using a BioRAPTR Flying Reagent Dispenser (Let's Go Robotics (LGR), Carlsbad, CA). A no-enzyme control (0.01% BSA in TES assay buffer) was added to columns 1-2.
2. 25 nL, library and DMSO controls were added to each well with a pin tool (Kalypsys).
3. The assay plates were incubated for 30 minutes at room temperature.
4. 1 µL of master mix (500 nM glutathione reductase (GR), 5 mM reduced glutathione (GSH), 2.5 mM NADPH in assay buffer) was added.
5. 1 µL of cumene hydroperoxide (CHP) ([2.5 mM] in 50% EtOH) was then added within 5 minutes to initiate the reaction. Final concentrations were: 200 nM GPX4, 1 mM GSH, 0.5 mM CHP, 0.5 mM NADPH, 100 nM GR, 0.01% BSA.
6. Initial fluorescence readout (t=0) at 340/450 nm was measured using a ViewLux multimodal detector (PerkinElmer, Waltham, MA).
8. Endpoint fluorescence readout (t=15) at 340/450 nm was measured 15 min after room temperature incubation.
Potency is read from the fitted curve at half-maximal effect.

Phospholipid hydroperoxide glutathione peroxidase GPX4 (Homo sapiens), sequence (P36969 whole entry, looked up): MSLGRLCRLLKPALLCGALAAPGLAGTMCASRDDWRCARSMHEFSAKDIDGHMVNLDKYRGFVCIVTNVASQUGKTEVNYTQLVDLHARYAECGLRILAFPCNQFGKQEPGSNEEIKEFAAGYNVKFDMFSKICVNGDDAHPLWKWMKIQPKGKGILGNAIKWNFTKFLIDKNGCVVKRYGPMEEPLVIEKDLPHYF

Structure (SMILES) | Potency
Clc1ccc2c(c1)C(N1CCNCC1)=Nc1ccccc1O2 | inactive
CC1(C)O[C@H]2CC(=O)OC[C@]23[C@H]2CC[C@@]4(C)[C@H](c5ccoc5)OC(=O)[C@H]5O[C@]54[C@]2(C)C(=O)C[C@@H]13 | inactive
O=C(C1CCCCC1)N1CC(=O)N2CCc3ccccc3C2C1 (stereo not given) | inactive
Clc1ccccc1C(c1ccccc1)(c1ccccc1)n1ccnc1 | inactive
COc1ccc2[nH]cc(CCNC(C)=O)c2c1 | inactive
O=C(c1ccc(OCCN2CCCCC2)cc1)c1c(-c2ccc(O)cc2)sc2cc(O)ccc12 | inactive
CC(C)(Oc1ccc(C2CC2(Cl)Cl)cc1)C(=O)O (stereo not given) | inactive
CC[C@@]1(O)C(=O)OCc2c1cc1n(c2=O)Cc2cc3c(CN(C)C)c(O)ccc3nc2-1 | inactive
CCc1cccc2c3c([nH]c12)C(CC)(CC(=O)O)OCC3 (stereo not given) | inactive
CS(=O)(=O)CCNCc1ccc(-c2ccc3ncnc(Nc4ccc(OCc5cccc(F)c5)c(Cl)c4)c3c2)o1 | inactive
CCCCc1oc2ccccc2c1C(=O)c1cc(I)c(OCCN(CC)CC)c(I)c1 | inactive
C[C@@H]1CC(=O)NN=C1c1ccc(NN=C(C#N)C#N)cc1 | inactive
CN1C(C(=O)Nc2ccccn2)=C(O)c2ccccc2S1(=O)=O | inactive
COc1nc(C)nc(Cl)c1NC1=NCCN1 | inactive
CC12CC3CC(C)(C1)CC(N)(C3)C2 | inactive
Cn1cnc2c1c(=O)[nH]c(=O)n2C | inactive
CC#C[C@]1(O)CC[C@H]2[C@@H]3CCC4=CC(=O)CCC4=C3[C@@H](c3ccc(N(C)C)cc3)C[C@@]21C | inactive
CC(CCc1ccc(O)cc1)NCCc1ccc(O)c(O)c1 (stereo not given) | inactive
CN1CCN2c3ccccc3Cc3ccccc3C2C1 (stereo not given) | inactive
COc1ccccc1N1CCN(CC(O)COc2cccc3ccccc23)CC1 (stereo not given) | inactive

Structure (SMILES) | Potency
OCCN1CCN(CCCN2c3ccccc3Sc3ccc(C(F)(F)F)cc32)CC1 | inactive
Cc1ccc(-c2cc(C(F)(F)F)nn2-c2ccc(S(N)(=O)=O)cc2)cc1 | inactive
COc1ccc(CCN(C)CCCC(C#N)(c2ccc(OC)c(OC)c2)C(C)C)cc1OC (stereo not given) | inactive
O=c1[nH]cc(F)c(=O)[nH]1 | inactive
Cc1cn([C@H]2C=C[C@@H](CO)O2)c(=O)[nH]c1=O | inactive
Clc1ccc(C(c2ccccc2Cl)C(Cl)Cl)cc1 (stereo not given) | inactive
C[C@H]1c2cccc(O)c2C(O)=C2C(=O)[C@]3(O)C(O)=C(C(N)=O)C(=O)[C@@H](N(C)C)[C@@H]3[C@@H](O)[C@@H]21 | inactive
O=C1Cc2cc(CCN3CCN(c4nsc5ccccc45)CC3)c(Cl)cc2N1 | 15.8 µM (active) and inactive
O=C1c2c(O)ccc(O)c2C(=O)c2c(NCCNCCO)ccc(NCCNCCO)c21 | inactive
C[C@](N)(Cc1ccc(O)c(O)c1)C(=O)O | inactive and 14.3 µM (active)
Cc1cnc(C(=O)NCCc2ccc(S(=O)(=O)NC(=O)NC3CCCCC3)cc2)cn1 | inactive
CC(C)Cc1ccc(C(C)C(=O)O)cc1 (stereo not given) | inactive
COc1ccccc1OCC(O)CN1CCN(CC(=O)Nc2c(C)cccc2C)CC1 (stereo not given) | inactive
COc1cc2nc(N3CCN(C(=O)c4ccco4)CC3)nc(N)c2cc1OC | inactive
CCC1(c2ccccc2)C(=O)NCNC1=O | inactive
Cn1c(=O)c2c(ncn2C)n(C)c1=O | inactive
CN(C)CCC=C1c2ccccc2C=Cc2ccccc21 | inactive
CC[N+](CC)(CC)CCOc1cccc(OCC[N+](CC)(CC)CC)c1OCC[N+](CC)(CC)CC | inactive
CC1(CN2CCC(n3c(=O)[nH]c4ccccc43)CC2)OCc2ccccc2-n2cccc21 (stereo not given) | inactive
CN(C)CCCN1c2ccccc2CCc2ccc(Cl)cc21 | inactive
